In PubChem BioAssay (Tox21):
Records with an inconclusive call do not appear. Where a structure was tested more than once in an assay, its records may differ in their call. The source made the active and inactive calls. The call rests on the fitted dose curve; in most records, active means well fitted curve in the direction sought with a large enough effect in the repeat runs; inconclusive means weak or mixed curves; inactive means no such curve, though single readings can be large; an effect the other way counts as inactive or inconclusive.

Legend:
[1] = Human pregnane X receptor (PXR) small molecule agonists, qHTS cell viability counter screen (AID 1346977); conditions: PXR-Luc HepG2 viability, CellTiter-Fluor, 24 h; series mostly up to 92.4 µM; further: nearly all actives have a fitted effect of over 50% in size; further: potency means the concentration at half of the fitted maximal effect
Outline: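 Viability counter screen: CellTiter-Fluor signal in PXR-Luc HepG2 cells, 24hr compound exposure, 37C, 5% CO2.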

[2] = Caspase-3/7 induction in CHO-K1 cells by small molecules, qHTS cell viability counter screen (AID 1346979); conditions: CellTiter-Fluor fluorescence, 17 h; series mostly up to 92.4 µM; further: nearly all actives have a fitted effect of over 35% in size; further: potency means the concentration at half of the fitted maximal effect
Outline: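 Viability readout by fluorescence (CellTiter-Fluor) on wild-type CHO-K1 cells exposed for 16hr at 37C and 5% CO2 to compounds delivered in DMSO; reagent incubated 1hr before reading.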

[3] = Caspase-3/7 induction in CHO-K1 cells by small molecules, qHTS assay (AID 1346980); conditions: CHO-K1 caspase-3/7 induction, Caspase-Glo luminescence, 17 h; series mostly up to 92.4 µM; further: nearly all actives have a fitted effect of over 15% in size
Outline: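 Luminescent Caspase-Glo 3/7 read (30min, room temperature) quantified apoptosis induction. Cells were wild-type CHO-K1, treated with compound for 17hr at 37 C and 5% CO2.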

[4] = Caspase-3/7 induction in HepG2 cells by small molecules, qHTS cell viability counter screen (AID 1346981); conditions: CellTiter-Fluor fluorescence, 17 h; series mostly up to 92.4 µM; further: nearly all actives have a fitted effect of over 30% in size; further: potency means the concentration at half of the fitted maximal effect
Outline: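 HepG2, WT, 2,000 cells/well; 5 hr pre-incubation 37 C/5% CO2; compound pin-transferred from DMSO; 16 hr exposure; CellTiter-Fluor, 1 hr; fluorescence read.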

[5] = target: Nuclear receptor subfamily 1 group I member 2 (Homo sapiens) (UniProt O75469); assay: Human pregnane X receptor (PXR) small molecule agonists, qHTS assay (AID 1346982); conditions: PXR-Luc HepG2, CYP3A4 luciferase reporter, 24 h; series mostly up to 92.4 µM; further: nearly all actives have a fitted effect of over 35% in size; further: potency means the concentration at half of the fitted maximal effect
Nuclear receptor subfamily 1 group I member 2 (Homo sapiens), sequence (O75469 whole entry, looked up): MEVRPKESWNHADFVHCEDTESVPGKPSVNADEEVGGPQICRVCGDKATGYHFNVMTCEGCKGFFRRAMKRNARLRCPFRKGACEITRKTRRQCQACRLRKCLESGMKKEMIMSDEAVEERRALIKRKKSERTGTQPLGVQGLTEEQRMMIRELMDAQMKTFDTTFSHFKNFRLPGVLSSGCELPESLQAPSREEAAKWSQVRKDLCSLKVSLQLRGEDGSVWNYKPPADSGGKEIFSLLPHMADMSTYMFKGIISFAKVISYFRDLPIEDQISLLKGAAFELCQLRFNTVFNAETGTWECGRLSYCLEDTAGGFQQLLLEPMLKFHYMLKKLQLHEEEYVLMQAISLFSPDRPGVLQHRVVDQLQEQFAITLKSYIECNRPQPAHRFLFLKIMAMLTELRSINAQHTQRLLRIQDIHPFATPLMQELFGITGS
Outline: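 Luciferase signal from ONE-Glo (30 min, room temperature) measured activation of hPXR-driven CYP3A4 reporter expression in PXR-Luc HepG2 cells treated with compounds for 24 hr at 37 C.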

[6] = target: Cytochrome P450 2D6 (Homo sapiens) (UniProt P10635); assay: Cytochrome P450 Family 2 Subfamily D Member 6 (CYP2D6) small molecule antagonists: luciferase reporter qHTS assay (AID 1671196); conditions: P450-Glo CYP2D6 enzyme assay, luciferin luminescence, 1 h; series mostly up to 115 µM; further: nearly all actives have a fitted effect of over 50% in size; further: potency means the concentration at half of the fitted maximal effect
Cytochrome P450 2D6 (Homo sapiens), sequence (P10635 whole entry, looked up): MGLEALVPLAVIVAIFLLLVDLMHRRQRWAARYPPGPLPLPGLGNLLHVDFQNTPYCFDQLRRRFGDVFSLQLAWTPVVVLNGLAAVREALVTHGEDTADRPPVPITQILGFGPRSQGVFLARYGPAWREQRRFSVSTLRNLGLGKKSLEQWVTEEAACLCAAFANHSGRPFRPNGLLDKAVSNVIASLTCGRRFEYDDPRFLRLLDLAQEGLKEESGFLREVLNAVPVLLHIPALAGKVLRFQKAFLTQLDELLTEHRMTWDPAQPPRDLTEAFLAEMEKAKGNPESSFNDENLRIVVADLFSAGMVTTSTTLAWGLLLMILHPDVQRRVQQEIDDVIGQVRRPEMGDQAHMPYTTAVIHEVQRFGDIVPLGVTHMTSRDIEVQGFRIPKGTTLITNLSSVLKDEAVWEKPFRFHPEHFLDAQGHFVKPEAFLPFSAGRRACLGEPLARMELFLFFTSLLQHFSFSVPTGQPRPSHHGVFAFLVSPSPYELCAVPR
Outline: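 Read-out is luminescence from luciferin formed by CYP2D6 turnover of a proluciferin substrate, recorded as relative luminescence units. Reactions ran 1 h at room temperature after NADPH regeneration solution was added.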

[7] = target: Nuclear receptor subfamily 1 group I member 2 (Homo sapiens) (UniProt O75469); assay: CYP3A4 induction through human pregnane X receptor (PXR) by small molecules, qHTS assay (AID 1346984); conditions: DPX-2 HepG2 PXR, CYP3A4-luciferin luminescence, 24 h; series mostly up to 46.1 µM; further: nearly all actives have a fitted effect of over 40% in size; further: potency means the concentration at half of the fitted maximal effect
Outline: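 Luminescence readout: luciferase signal after One-Glo (30 min, room temperature), following 3 h at 37C with 3uM final Luciferin-IPA P450 substrate. Cells were DPX-2 (HepG2, PXR/CYP3A4-luc co-transfected) dosed for 24 h.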

[8] = target: Nuclear receptor subfamily 1 group I member 2 (Homo sapiens) (UniProt O75469); assay: Human pregnane X receptor (PXR) activation by small molecules, qHTS assay (AID 1346985); conditions: DPX-2 HepG2 CYP3A4-luciferase, 24 h; series mostly up to 38.3 µM; further: nearly all actives have a fitted effect of over 40% in size
Outline: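 DPX-2 cells (HepG2 co-transfected with a PXR response element and a CYP3A4-promoter luciferase construct) were seeded at 2,000 per well, rested 5 hr at 37C, then exposed to DMSO-dissolved compounds for 24 hr. Activation was read as luciferase luminescence.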

[9] = Caspase-3/7 induction in HepG2 cells by small molecules, qHTS assay (AID 1346978); conditions: HepG2 caspase-3/7 activation, Caspase-Glo luminescence, 17 h; series mostly up to 92.4 µM; further: nearly all actives have a fitted effect of over 15% in size
Outline: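 Caspase-3/7 induction was measured by Caspase-Glo 3/7 luminescence (30 min, room temperature) after a 17 hr compound exposure of wild-type HepG2 cells seeded at 2,000 per well and pre-incubated 5 hr.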
On the % scale 0 is the no-effect control and ±100 the full control effect.

O=C1C(c2[nH]c3ccc(S(=O)(=O)O)cc3c2O)=Nc2ccc(S(=O)(=O)O)cc21
active: Potency [6] 63.3 µM
inactive: Potency [1] | Potency [2] | Potency [3] | Potency [4] | Potency [5]

CCc1cccc(CC)c1NC(=O)CN(CC(=O)O)CC(=O)O
inactive: Potency [1] | Potency [2] | Potency [3] | Potency [4] | Potency [5] | Potency [7] | Potency [8] | Potency [6]

C=C(CC)C(=O)c1ccc(OCC(=O)O)c(Cl)c1Cl
25 µM (active) and inactive: Potency [6]
inactive: Potency [3] | Potency [5]
68.1 µM (active) and inactive: Potency [2]
active: Potency [1] 43 µM | Potency [4] 30.4 µM

COc1ccc2cc1Oc1ccc(cc1)C[C@H]1c3c(cc4c(c3Oc3cc5c(cc3OC)CCN(C)[C@@H]5C2)OCO4)CCN1C
inactive: Potency [3]
active: Potency [1] 11.9 µM | Potency [2] 29.8 µM | Potency [4] 26.6 µM | Potency [7] 10 µM | Potency [6] 15.5 µM

C[C@@H](O)[C@H](N)C(=O)O
inactive: activity change, negative = cytotoxicity [1] 14% [at 19 µM] | activity change, negative = cytotoxicity [2] -0.658% [at 19 µM] | caspase-3/7 activation [3] -0.26% [at 19 µM] | activity change, negative = cytotoxicity [4] -2.32% [at 19 µM] | activation [5] -12.7% [at 19 µM] | Potency [7] | Potency [8] | activity change, negative = inhibition [6] -2.59% [at 23.6 µM]

Cc1nc2n(c(=O)c1CCN1CCC(c3noc4cc(F)ccc34)CC1)CCCC2
inactive: Potency [1] | Potency [2] | Potency [3] | Potency [4] | Potency [5]
active: Potency [6] 2.19 µM

CN1CCN2c3ccccc3Cc3ccccc3C2C1 (centres undefined)
inactive: Potency [1] | Potency [2] | Potency [3] | Potency [4]

C[Si](Cl)(c1ccccc1)c1ccccc1
active: Potency [5] 59.6 µM
inactive: Potency [1] | Potency [2] | Potency [3] | Potency [4]

O=C(O)CN(CCN(CC(=O)O)CC(=O)O)CC(=O)O
inactive: activity change, negative = cytotoxicity [1] 0.665% [at 3.27 µM] | activity change, negative = cytotoxicity [2] 5.31% [at 3.27 µM] | caspase-3/7 activation [3] -0.0599% [at 3.27 µM] | activity change, negative = cytotoxicity [4] -2.26% [at 3.27 µM]

COC(=O)c1ccccc1OC
inactive: Potency [1] | Potency [2] | Potency [3] | Potency [4] | Potency [6]

CCCCCCCCCCCC(=O)OCC(C)OC(=O)CCCCC(=O)O (centres undefined)
inactive: Potency [1] | Potency [2] | Potency [3] | Potency [4] | Potency [5] | Potency [6]

NC(=O)c1cccc([N+](=O)[O-])c1
inactive: Potency [1] | Potency [2] | Potency [3] | Potency [4] | Potency [5] | Potency [6]

Cc1ccc(C(=O)O)cc1
inactive: Potency [1] | Potency [2] | Potency [3] | Potency [4] | Potency [5] | Potency [6]

C=C(C)C(=O)OCCCCCCCCCC
inactive: Potency [3] | Potency [6]
active: Potency [1] 48.9 µM | Potency [2] 54.9 µM | Potency [4] 61.6 µM | Potency [5] 30.9 µM

CC(C)(c1cc(Br)c(OCC(Br)CBr)c(Br)c1)c1cc(Br)c(OCC(Br)CBr)c(Br)c1 (centres undefined)
inactive: Potency [1] | Potency [2] | Potency [3] | Potency [4] | Potency [5] | Potency [6]

CCCc1ccc(OCC(=O)N2CCN(C(=O)COc3ccc(CCC)cc3OC)CC2)c(OC)c1
inactive: Potency [1] | Potency [2] | Potency [3] | Potency [4] | Potency [6]

Sc1nc2ccccc2s1
active: Potency [5] 54.5 µM
inactive: Potency [1] | Potency [9] | Potency [4]

NC(=S)NC(N)=S
inactive: Potency [1] | Potency [2] | Potency [3] | Potency [4]

CCN(CC)c1ccc2c(-c3ccc(S(=O)(=O)O)cc3S(=O)(=O)[O-])c3ccc(=[N+](CC)CC)cc-3oc2c1
active: Potency [1] 5.01 µM | Potency [2] 6.31 µM | Potency [4] 8.91 µM | Potency [6] 29.2 µM
inactive: Potency [3] | Potency [5]

Cc1cccc2cccnc12
inactive: Potency [1] | Potency [2] | Potency [3] | Potency [4] | Potency [5] | Potency [6]

Cl[Si](Cl)(c1ccccc1)c1ccccc1
inactive: Potency [1] | Potency [2] | Potency [3]

CCOC(=O)NNc1ccc(N(CC)CC(C)O)nn1 (centres undefined)
inactive: Potency [1] | Potency [2] | Potency [3] | Potency [4] | Potency [5] | Potency [6]

O=C1CCc2ccc(OCCCCN3CCN(c4cccc(Cl)c4Cl)CC3)cc2N1
active: Potency [1] 16.8 µM | Potency [2] 21.1 µM | Potency [4] 23.7 µM
inactive: Potency [3]

CNc1ccc([N+](=O)[O-])cc1
inactive: Potency [3]
active: Potency [1] 43.4 µM | Potency [2] 48.7 µM | Potency [4] 30.7 µM | Potency [5] 54.6 µM

CCCC(=O)OCCc1ccccc1
inactive: Potency [1] | Potency [2] | Potency [3] | Potency [4] | Potency [5] | Potency [6]

CCCCCc1ccc(Cl)cc1
inactive: Potency [1] | Potency [2] | Potency [3] | Potency [4] | Potency [5] | Potency [6]

C=CC(C)(CCC=C(C)C)OC=O (centres undefined)
inactive: Potency [1] | Potency [2] | Potency [3] | Potency [4] | Potency [5] | Potency [6]

CCCCCCC1CCCC(=O)O1 (centres undefined)
inactive: Potency [1] | Potency [2] | Potency [3] | Potency [4]

Cc1ccc(C)cc1
inactive: Potency [1] | Potency [2] | Potency [3] | Potency [4] | Potency [5] | Potency [6]

OC1CCC(C2CCCCC2)CC1 (centres undefined)
active: Potency [6] 39.9 µM
inactive: Potency [1] | Potency [2] | Potency [3] | Potency [4] | Potency [5]

COc1ccc(-c2coc3cc(O)ccc3c2=O)cc1
inactive: Potency [1] | Potency [2] | Potency [3] | Potency [4]
active: Potency [5] 1.37 µM

COc1ccc2c(c1)c(CC(=O)OC/C=C(\C)CC/C=C(\C)CCC=C(C)C)c(C)n2C(=O)c1ccc(Cl)cc1
inactive: Potency [1] | Potency [2] | Potency [3] | Potency [4]

CCCCCCCCCCCCOCCOCCOCCOCCOCCOCCOCCOCCOCCO
inactive: Potency [3] | Potency [7] | Potency [8] | Potency [6]
active: Potency [1] 11.9 µM | Potency [2] 11.9 µM | Potency [4] 29.8 µM | Potency [5] 7.5 µM

CCC(=O)C(=O)CC
active: Potency [5] 18 µM
inactive: Potency [1] | Potency [2] | Potency [3] | Potency [4] | Potency [6]

c1ccc(C(O[C@@H]2CCCN(CCc3ccc4c(c3)OCO4)C2)c2ccccc2)cc1
active: Potency [1] 61.1 µM | Potency [6] 2.52 µM
inactive: Potency [9] | Potency [3]

CC1=CCC(=C(C)C)CC1
active: Potency [5] 43.3 µM
inactive: Potency [1] | Potency [2] | Potency [3] | Potency [4] | Potency [6]

Cc1cccc(C)c1NC(=O)c1ccc(N)cc1
inactive: Potency [1] | Potency [2] | Potency [3] | Potency [4] | Potency [5] | Potency [6]
